Common to all, as to assay: DAPPL (digital affinity profiling via proximity ligation, sequencing); 10 mM Tris-HCl pH 7.5, 50 mM NaCl, 1 mM DTT, 4% glycerol, room temperature, 30 min; GST-TFs on glutathione beads, 16-mer random dsDNA library, 0.1% formaldehyde crosslink after washing; high values mean tight binding
One experiment deals with T1, FEV (Homo sapiens, UniProt Q99581 1-238).
T1 sequence: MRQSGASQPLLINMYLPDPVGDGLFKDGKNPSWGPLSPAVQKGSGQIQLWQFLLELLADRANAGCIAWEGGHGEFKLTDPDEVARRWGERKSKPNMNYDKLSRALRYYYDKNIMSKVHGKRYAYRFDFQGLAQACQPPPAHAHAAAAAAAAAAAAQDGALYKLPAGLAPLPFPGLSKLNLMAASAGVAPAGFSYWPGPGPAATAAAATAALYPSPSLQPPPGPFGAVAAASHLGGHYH
The note with it: protein: recombinant; tags: N-terminal GST; dsDNA, one strand shown. A digest of the protocol: (§1)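 Human transcription factors carrying a GST fusion were produced in yeast, bound to glutathione beads, tagged with DNA barcodes and pooled together with a tag-only sample. Each pool was held with 200 nmole of a random double-stranded 16-mer DNA library in Tris/NaCl/DTT/glycerol buffer for 30 min at room temperature, then washed, crosslinked in 0.1% formaldehyde, proximity-ligated with BsaI/T4 ligase (1 h, 37 °C), PCR-amplified and sequenced on an Illumina NextSeq500. Binding signal is the read frequency of each hexamer for a given factor divided by its frequency in the tag-only sample.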

The target of the next experiment is ETV5 (Homo sapiens, UniProt P41161 1-510). The note with it: protein: recombinant; tags: N-terminal GST; dsDNA, one strand shown. A digest of the protocol:
as §1

A further experiment has as its target HSF1 (Homo sapiens, UniProt Q00613 1-529). The note with it: protein: recombinant; tags: N-terminal GST; chain copies: 3; dsDNA, one strand shown. In outline:
as §1

The next experiment concerns the target T2, SPIC (Homo sapiens, UniProt Q8N5J4 1-248).
T2 sequence: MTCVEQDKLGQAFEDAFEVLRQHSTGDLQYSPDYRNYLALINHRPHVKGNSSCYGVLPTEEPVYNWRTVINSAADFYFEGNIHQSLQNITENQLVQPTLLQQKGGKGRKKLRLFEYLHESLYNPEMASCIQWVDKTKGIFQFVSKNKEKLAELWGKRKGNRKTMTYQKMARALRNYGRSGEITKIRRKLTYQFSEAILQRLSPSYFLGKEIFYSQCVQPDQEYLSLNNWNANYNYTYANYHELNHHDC
The conditions noted are these: protein: recombinant; tags: N-terminal GST; dsDNA, one strand shown. A digest of the protocol: as §1

Another experiment has as its target ELF4 (Homo sapiens, UniProt Q99607 1-663). The note with it: protein: recombinant; tags: N-terminal GST; dsDNA, one strand shown. In outline: as §1
Another experiment has as its target T3, ELK4 (Homo sapiens, UniProt P28324-2 1-405).
T3 sequence: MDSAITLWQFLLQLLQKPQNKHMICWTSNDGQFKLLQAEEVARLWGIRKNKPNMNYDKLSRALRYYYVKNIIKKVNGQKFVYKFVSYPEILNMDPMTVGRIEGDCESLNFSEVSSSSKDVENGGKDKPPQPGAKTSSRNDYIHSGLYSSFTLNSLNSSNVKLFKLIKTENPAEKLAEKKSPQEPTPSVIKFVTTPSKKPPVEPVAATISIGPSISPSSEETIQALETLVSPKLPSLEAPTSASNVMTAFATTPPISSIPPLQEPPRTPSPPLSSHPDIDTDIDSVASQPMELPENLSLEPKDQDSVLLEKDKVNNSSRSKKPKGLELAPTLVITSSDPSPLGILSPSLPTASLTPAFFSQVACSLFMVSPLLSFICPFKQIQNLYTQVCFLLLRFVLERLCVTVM
The conditions noted are these: protein: recombinant; tags: N-terminal GST; dsDNA, one strand shown. In outline:
as §1

The target in another experiment is T4, ETV2 (Homo sapiens, UniProt O00321 1-342).
T4 sequence: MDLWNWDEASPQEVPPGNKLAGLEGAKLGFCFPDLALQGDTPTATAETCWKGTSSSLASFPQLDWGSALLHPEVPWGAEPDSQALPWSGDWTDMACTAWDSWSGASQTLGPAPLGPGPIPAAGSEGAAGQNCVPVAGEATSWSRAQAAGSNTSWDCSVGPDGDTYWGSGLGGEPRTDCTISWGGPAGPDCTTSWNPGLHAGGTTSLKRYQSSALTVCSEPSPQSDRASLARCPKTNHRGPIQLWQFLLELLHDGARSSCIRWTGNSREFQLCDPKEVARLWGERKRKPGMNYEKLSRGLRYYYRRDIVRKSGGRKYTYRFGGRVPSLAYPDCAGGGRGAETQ
The note with it: protein: recombinant; tags: N-terminal GST; dsDNA, one strand shown. A digest of the protocol: as §1

For another experiment, the target named is T5, ELF3 (Homo sapiens, UniProt P78545 1-371).
T5 sequence: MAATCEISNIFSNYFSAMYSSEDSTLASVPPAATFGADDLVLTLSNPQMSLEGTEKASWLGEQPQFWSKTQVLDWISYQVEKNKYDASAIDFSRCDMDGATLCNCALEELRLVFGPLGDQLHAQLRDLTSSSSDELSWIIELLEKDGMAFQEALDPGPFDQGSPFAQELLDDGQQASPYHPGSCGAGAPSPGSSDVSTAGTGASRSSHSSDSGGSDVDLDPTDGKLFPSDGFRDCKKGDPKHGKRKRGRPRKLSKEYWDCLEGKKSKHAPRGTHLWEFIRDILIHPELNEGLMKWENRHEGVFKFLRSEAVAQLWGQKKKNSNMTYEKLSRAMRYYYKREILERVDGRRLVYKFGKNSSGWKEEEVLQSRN
The note with it: protein: recombinant; tags: N-terminal GST; dsDNA, one strand shown. In outline:
as §1

The next experiment concerns the target CRX (Homo sapiens, UniProt O43186 1-299). The note with it: protein: recombinant; tags: N-terminal GST; dsDNA, one strand shown. A digest of the protocol: as §1
For the next experiment, the target named is ETV1 (Homo sapiens, UniProt P50549 1-477). The note with it: protein: recombinant; tags: N-terminal GST; dsDNA, one strand shown. A digest of the protocol:
as §1

The next experiment concerns the target T6, ERF (Homo sapiens, UniProt P50548 1-548).
T6 sequence: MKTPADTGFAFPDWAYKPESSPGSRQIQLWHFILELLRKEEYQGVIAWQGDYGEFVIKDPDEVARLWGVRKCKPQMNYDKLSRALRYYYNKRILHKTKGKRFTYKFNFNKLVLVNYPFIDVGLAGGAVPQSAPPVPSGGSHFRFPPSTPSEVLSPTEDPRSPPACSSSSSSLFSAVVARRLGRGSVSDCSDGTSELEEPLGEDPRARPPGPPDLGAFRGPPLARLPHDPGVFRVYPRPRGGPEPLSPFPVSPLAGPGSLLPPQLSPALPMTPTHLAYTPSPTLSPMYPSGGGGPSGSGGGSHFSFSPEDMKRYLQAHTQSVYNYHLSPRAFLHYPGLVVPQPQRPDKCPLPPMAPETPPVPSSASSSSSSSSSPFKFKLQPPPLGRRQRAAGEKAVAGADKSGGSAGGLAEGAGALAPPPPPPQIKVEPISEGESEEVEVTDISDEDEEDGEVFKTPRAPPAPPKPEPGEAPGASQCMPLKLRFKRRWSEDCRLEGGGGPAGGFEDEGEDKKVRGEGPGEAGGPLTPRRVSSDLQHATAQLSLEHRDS
The note with it: protein: recombinant; tags: N-terminal GST; dsDNA, one strand shown. In outline: as §1

The next experiment addresses T7, ETV3L (Homo sapiens, UniProt Q6ZN32 1-361).
T7 sequence: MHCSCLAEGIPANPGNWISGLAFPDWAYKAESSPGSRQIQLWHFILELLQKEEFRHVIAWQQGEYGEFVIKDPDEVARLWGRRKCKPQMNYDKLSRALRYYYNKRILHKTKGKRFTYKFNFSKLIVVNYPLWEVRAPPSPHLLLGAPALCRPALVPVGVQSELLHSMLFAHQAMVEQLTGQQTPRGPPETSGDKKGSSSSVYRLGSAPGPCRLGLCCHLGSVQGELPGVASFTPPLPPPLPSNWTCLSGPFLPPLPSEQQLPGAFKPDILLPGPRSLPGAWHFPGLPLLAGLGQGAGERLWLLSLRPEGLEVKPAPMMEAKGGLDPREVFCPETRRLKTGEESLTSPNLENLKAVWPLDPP
The conditions noted are these: protein: recombinant; tags: N-terminal GST; dsDNA, one strand shown. A digest of the protocol: as §1

Another experiment deals with T8, ETS2 (Homo sapiens, UniProt P15036 1-469).
T8 sequence: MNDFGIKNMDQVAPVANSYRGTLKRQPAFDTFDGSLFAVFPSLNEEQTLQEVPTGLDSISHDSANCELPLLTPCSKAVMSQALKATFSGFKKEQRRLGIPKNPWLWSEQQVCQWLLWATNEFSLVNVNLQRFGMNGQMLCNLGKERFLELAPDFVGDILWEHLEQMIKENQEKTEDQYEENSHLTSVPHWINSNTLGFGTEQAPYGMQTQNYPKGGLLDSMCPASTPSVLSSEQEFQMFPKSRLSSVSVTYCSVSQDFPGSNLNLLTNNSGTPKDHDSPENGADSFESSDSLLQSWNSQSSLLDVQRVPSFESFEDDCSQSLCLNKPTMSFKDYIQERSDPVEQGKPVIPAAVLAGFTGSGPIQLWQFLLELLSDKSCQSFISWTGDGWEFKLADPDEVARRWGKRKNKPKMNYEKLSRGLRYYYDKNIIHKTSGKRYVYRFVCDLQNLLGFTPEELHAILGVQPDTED
The conditions noted are these: protein: recombinant; tags: N-terminal GST; dsDNA, one strand shown. A digest of the protocol: as §1

In the next experiment the target is T9, SPDEF (Homo sapiens, UniProt O95238 1-335).
T9 sequence: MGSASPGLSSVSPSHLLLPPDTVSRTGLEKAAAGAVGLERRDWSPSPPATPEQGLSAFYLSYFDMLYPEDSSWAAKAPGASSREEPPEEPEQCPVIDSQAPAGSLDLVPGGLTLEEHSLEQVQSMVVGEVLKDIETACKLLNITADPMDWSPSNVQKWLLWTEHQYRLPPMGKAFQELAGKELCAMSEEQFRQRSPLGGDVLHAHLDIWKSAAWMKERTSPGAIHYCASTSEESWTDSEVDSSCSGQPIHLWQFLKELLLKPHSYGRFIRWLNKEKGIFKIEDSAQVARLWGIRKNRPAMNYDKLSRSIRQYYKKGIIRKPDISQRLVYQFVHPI
The conditions noted are these: protein: recombinant; tags: N-terminal GST; dsDNA, one strand shown. In outline: as §1

For another experiment, the target named is T10, ETV7 (Homo sapiens, UniProt Q9Y603 1-341).
T10 sequence: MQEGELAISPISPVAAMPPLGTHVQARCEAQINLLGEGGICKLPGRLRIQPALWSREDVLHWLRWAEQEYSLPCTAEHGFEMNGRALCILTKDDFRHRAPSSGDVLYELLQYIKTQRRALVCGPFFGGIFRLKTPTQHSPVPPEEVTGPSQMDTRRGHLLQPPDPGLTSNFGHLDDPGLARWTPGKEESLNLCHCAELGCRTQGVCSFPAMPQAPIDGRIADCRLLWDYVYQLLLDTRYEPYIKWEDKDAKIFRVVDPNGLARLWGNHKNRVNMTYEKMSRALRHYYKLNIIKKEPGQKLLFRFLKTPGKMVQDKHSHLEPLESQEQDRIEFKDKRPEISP
The conditions noted are these: protein: recombinant; tags: N-terminal GST; dsDNA, one strand shown. A digest of the protocol: as §1

The target of another experiment is T11, ELF5 (Homo sapiens, UniProt Q9UKW6-2 1-255).
T11 sequence: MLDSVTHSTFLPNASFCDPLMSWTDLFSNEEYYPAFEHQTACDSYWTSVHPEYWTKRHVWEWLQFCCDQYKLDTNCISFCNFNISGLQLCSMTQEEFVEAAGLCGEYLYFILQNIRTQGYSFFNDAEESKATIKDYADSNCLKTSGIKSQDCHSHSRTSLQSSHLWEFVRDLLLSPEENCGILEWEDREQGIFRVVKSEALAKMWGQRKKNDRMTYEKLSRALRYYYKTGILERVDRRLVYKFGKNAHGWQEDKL
The note with it: protein: recombinant; tags: N-terminal GST; dsDNA, one strand shown. A digest of the protocol: as §1

Another experiment has as its target T12, ETV3 (Homo sapiens, UniProt P41162-2 1-143).
T12 sequence: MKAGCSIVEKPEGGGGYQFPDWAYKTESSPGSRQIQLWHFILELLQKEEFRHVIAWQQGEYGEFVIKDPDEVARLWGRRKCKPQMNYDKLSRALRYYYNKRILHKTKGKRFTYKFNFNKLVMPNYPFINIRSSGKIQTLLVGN
The note with it: protein: recombinant; tags: N-terminal GST; dsDNA, one strand shown. In outline: as §1

In the next experiment the target is ETV6 (Homo sapiens, UniProt P41212 1-452). The note with it: protein: recombinant; tags: N-terminal GST; dsDNA, one strand shown. In outline: as §1
Sequence of ETV6 (P41212 whole entry): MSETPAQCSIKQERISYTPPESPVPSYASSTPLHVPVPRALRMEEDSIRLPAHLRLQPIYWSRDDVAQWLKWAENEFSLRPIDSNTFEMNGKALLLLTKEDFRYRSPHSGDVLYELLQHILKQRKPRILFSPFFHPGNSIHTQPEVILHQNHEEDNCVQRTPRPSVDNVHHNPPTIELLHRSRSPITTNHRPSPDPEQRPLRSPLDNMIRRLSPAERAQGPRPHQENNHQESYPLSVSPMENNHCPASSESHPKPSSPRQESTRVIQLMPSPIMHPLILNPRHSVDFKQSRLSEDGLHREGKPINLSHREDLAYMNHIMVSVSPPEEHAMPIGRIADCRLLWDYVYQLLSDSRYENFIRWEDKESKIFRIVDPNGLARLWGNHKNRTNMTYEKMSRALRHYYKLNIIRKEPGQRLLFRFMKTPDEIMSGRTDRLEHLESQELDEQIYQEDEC

Sequence of ETV5 (P41161 whole entry): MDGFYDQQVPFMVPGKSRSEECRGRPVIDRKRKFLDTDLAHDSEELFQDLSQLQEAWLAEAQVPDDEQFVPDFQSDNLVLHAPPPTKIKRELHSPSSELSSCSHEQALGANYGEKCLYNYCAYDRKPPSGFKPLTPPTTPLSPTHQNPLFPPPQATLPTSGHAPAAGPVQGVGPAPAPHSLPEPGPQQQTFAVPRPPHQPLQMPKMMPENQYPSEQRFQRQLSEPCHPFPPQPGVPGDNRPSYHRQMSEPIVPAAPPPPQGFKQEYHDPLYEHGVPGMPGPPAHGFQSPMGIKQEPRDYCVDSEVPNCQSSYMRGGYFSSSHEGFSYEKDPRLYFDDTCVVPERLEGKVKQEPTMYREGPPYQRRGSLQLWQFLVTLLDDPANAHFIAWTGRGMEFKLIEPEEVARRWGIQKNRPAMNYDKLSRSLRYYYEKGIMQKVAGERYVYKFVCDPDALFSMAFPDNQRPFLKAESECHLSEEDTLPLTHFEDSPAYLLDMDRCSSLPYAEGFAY
Sequence of ELF4 (Q99607 whole entry): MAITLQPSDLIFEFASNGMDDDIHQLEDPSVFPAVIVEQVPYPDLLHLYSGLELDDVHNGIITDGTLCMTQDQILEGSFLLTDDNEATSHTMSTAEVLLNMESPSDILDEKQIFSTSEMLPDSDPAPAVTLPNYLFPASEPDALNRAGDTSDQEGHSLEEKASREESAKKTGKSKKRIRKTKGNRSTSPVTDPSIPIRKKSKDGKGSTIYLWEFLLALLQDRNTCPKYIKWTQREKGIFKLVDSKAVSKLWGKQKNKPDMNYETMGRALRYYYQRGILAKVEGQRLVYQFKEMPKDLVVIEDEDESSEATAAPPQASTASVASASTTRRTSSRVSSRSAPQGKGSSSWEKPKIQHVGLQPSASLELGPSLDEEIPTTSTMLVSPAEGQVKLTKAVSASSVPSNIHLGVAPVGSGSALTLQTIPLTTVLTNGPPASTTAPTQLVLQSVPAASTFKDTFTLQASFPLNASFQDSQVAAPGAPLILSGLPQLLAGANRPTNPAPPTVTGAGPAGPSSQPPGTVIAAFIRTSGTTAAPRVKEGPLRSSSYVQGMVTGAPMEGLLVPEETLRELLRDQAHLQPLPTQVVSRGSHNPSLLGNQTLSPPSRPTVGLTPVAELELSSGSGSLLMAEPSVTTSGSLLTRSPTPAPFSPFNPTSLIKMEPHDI
Sequence of HSF1 (Q00613 whole entry): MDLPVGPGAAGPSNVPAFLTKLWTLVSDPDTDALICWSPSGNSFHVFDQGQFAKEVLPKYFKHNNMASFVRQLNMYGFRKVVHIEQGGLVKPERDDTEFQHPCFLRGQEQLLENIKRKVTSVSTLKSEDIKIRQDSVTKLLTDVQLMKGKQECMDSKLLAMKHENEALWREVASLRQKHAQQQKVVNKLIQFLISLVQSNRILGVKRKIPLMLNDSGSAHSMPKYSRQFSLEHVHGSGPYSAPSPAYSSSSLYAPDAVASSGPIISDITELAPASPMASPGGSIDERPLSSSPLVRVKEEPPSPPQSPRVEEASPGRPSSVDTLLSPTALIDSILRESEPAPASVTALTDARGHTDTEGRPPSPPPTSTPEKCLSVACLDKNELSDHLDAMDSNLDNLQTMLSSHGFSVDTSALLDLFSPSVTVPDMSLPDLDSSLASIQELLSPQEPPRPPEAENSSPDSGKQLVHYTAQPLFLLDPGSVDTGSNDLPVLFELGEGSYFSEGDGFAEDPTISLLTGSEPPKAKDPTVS
Sequence of ETV1 (P50549 whole entry): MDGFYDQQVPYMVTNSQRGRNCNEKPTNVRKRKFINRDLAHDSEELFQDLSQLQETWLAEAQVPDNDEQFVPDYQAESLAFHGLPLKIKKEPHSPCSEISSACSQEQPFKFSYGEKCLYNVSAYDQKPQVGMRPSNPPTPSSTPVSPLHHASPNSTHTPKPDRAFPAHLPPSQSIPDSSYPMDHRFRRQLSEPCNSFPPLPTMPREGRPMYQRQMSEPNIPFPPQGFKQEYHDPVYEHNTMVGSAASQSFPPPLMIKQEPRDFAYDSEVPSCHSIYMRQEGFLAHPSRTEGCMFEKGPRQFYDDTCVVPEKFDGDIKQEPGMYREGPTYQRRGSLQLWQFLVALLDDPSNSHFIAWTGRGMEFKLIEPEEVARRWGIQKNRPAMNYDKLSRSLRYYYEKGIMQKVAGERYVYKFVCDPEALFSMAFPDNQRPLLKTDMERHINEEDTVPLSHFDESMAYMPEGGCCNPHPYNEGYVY
Sequence of CRX (O43186 whole entry): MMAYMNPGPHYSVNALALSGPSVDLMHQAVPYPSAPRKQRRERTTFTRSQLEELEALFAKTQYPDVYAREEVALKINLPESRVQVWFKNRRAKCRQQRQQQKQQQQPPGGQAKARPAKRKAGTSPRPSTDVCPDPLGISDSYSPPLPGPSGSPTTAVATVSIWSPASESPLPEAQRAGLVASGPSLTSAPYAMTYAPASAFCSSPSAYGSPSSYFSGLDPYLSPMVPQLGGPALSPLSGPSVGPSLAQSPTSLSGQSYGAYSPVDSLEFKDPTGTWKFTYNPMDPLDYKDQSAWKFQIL

For TCCAAG, the binding signal in the experiment with FEV was 1.03 fold enrichment (6-mer frequency, TF over GST control); in the experiment with ETV5 it was 1.07 fold enrichment (6-mer frequency, TF over GST control); with HSF1, 1.23 fold enrichment (6-mer frequency, TF over GST control); with SPIC, 1.11 fold enrichment (6-mer frequency, TF over GST control); in the experiment with ELF4 it was 1.07 fold enrichment (6-mer frequency, TF over GST control); with ELK4, 1.04 fold enrichment (6-mer frequency, TF over GST control). Moreover, the binding signal with ETV2 is 1.19 fold enrichment (6-mer frequency, TF over GST control); with ELF3, 1.11 fold enrichment (6-mer frequency, TF over GST control); with CRX, 1.2 fold enrichment (6-mer frequency, TF over GST control); with ETV1 it was 1.13 fold enrichment (6-mer frequency, TF over GST control); with ERF, 1.03 fold enrichment (6-mer frequency, TF over GST control); with ETV3L it was 1.06 fold enrichment (6-mer frequency, TF over GST control). Moreover, the binding signal was 1.13 fold enrichment (6-mer frequency, TF over GST control) in the experiment with ETS2; 1.17 fold enrichment (6-mer frequency, TF over GST control) with SPDEF; 1.07 fold enrichment (6-mer frequency, TF over GST control) with ETV7; 1.07 fold enrichment (6-mer frequency, TF over GST control) in the experiment with ELF5; 1.06 fold enrichment (6-mer frequency, TF over GST control) in the experiment with ETV3; 1.03 fold enrichment (6-mer frequency, TF over GST control) in the experiment with ETV6.

(Values after paper PMC7862700, “An all-to-all approach to the identification of sequence-specific readers for epigenetic DNA modifications on cytosine”.)
